The supplement of paper PMC12636033
± gives the standard deviation of the averaged measurements. In all, about 33,000 sequences were measured (“E-score (rank enrichment, -0.5 to 0.5)”: median about -0.0028, highest 2% from about 0.23 on). Only a selection was taken, and the highest values are over-represented in it overall.

test system: 2Sb-muMax20 (muMax20 with two 1,3-bis(methyl)benzene Cys staples, A13C/A17C and Q88C/A92C, C-terminal Lys); assay: PBM 8-mer E-score (E-score (rank enrichment, -0.5 to 0.5)); higher = stronger preferential binding
Protocol: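 Protein binding microarray (universal PBM chip covering all 10-mers in fixed probe flanks) with chemically synthesized human Max(13-93) bHLH-LZ analogs (not full-length Max) bearing noncanonical residues (hArg, Tha, Aib, Nle at 65) and aromatic Cys staples. Read-out per 8-mer (and its reverse complement): E-score (rank-based enrichment, -0.5 to 0.5) and Z-score of median probe intensity.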

Question: With GCACGTGA as the sequence, how does the “PBM 8-mer E-score” value read?
Answer: 0.241 ± 0.026

Question: With ATTCATTA as the sequence, how does the “PBM 8-mer E-score” value read?
Answer: 0.114 ± 0.012

Question: With CCAGATCG as the sequence, how does the “PBM 8-mer E-score” value read?
Answer: -0.185 ± 0.061

Question: For GCTACTAA, which “PBM 8-mer E-score” value is on record?
Answer: 0.082 ± 0.075

Question: CTGTACAA was tested. Which “PBM 8-mer E-score” value did it give?
Answer: 0.0289 ± 0.12

Question: With GCCCGAAC as the sequence, how does the “PBM 8-mer E-score” value read?
Answer: -0.0411 ± 0.062

Question: Which “PBM 8-mer E-score” value does the source give for CCATGTGA here?
Answer: 0.109 ± 0.036

Question: For AGACGTGA, which “PBM 8-mer E-score” value is on record?
Answer: 0.0177 ± 0.032

Question: For ACTTCATA, which “PBM 8-mer E-score” value is on record?
Answer: 0.0718 ± 0.0033

Question: With ATAAAGCG as the sequence, how does the “PBM 8-mer E-score” value read?
Answer: 0.0637 ± 0.015

Question: For ACACCCCA, which “PBM 8-mer E-score” value is on record?
Answer: 0.224 ± 0.036

Question: Which “PBM 8-mer E-score” value does the source give for ACGAAGAA here?
Answer: 0.2404 ± 0.0017

Question: Which “PBM 8-mer E-score” value does the source give for CTCCCGCA here?
Answer: 0.0448 ± 0.016

Question: How did the “PBM 8-mer E-score” value turn out when CGCATGCC was run?
Answer: 0.141 ± 0.064

Question: With AGTATTAG as the sequence, how does the “PBM 8-mer E-score” value read?
Answer: 0.147 ± 0.0055

Question: How did the “PBM 8-mer E-score” value turn out when ATGTGATA was run?
Answer: 0.137 ± 0.099

Question: AAACCCTC was tested. Which “PBM 8-mer E-score” value did it give?
Answer: 0.0564 ± 0.037

Question: For ACTCGTAA, which “PBM 8-mer E-score” value is on record?
Answer: 0.213 ± 0.042

Question: AAACCTAG was tested. Which “PBM 8-mer E-score” value did it give?
Answer: 0.000475 ± 0.031

Question: Which “PBM 8-mer E-score” value does the source give for AAACGATA here?
Answer: 0.0414 ± 0.058

Question: AGTAGCAC was tested. Which “PBM 8-mer E-score” value did it give?
Answer: 0.0432 ± 0.033

Question: How did the “PBM 8-mer E-score” value turn out when CATGTTCG was run?
Answer: 0.00518 ± 0.06

Question: How did the “PBM 8-mer E-score” value turn out when GGGTGGGA was run?
Answer: 0.314 ± 0.026

Question: CCACAACA was tested. Which “PBM 8-mer E-score” value did it give?
Answer: 0.0344 ± 0.024

Question: With CCACCCAC as the sequence, how does the “PBM 8-mer E-score” value read?
Answer: 0.239 ± 0.045

Question: How did the “PBM 8-mer E-score” value turn out when AAAAATTA was run?
Answer: 0.0513 ± 0.022

Question: CGGGGGTA was tested. Which “PBM 8-mer E-score” value did it give?
Answer: 0.0309 ± 0.084

Question: Which “PBM 8-mer E-score” value does the source give for GAAGGGGC here?
Answer: 0.128 ± 0.0016

Question: With ACACGTGT as the sequence, how does the “PBM 8-mer E-score” value read?
Answer: 0.396 ± 0.015

Question: AAACCGGG was tested. Which “PBM 8-mer E-score” value did it give?
Answer: 0.0468 ± 0.0036

Question: For TGGTATAA, which “PBM 8-mer E-score” value is on record?
Answer: 0.239 ± 0.0046

Question: Which “PBM 8-mer E-score” value does the source give for CGTAGAAA here?
Answer: -0.0374 ± 0.016

Question: Which “PBM 8-mer E-score” value does the source give for AATTAAGA here?
Answer: 0.216 ± 0.038

Question: How did the “PBM 8-mer E-score” value turn out when CTTAACAC was run?
Answer: 0.173 ± 0.015

Question: ACGTGGGC was tested. Which “PBM 8-mer E-score” value did it give?
Answer: 0.169 ± 0.022

Question: Which “PBM 8-mer E-score” value does the source give for AACCATAA here?
Answer: 0.13 ± 0.018

Question: With ACCTATAC as the sequence, how does the “PBM 8-mer E-score” value read?
Answer: 0.0485 ± 0.061

Question: ATCATGAG was tested. Which “PBM 8-mer E-score” value did it give?
Answer: 0.0432 ± 0.081

Question: CGAATGCC was tested. Which “PBM 8-mer E-score” value did it give?
Answer: -0.00354 ± 0.078

Question: Which “PBM 8-mer E-score” value does the source give for ACCCGCCC here?
Answer: 0.274 ± 0.11

Question: Which “PBM 8-mer E-score” value does the source give for TATCCCCA here?
Answer: 0.282 ± 0.018

Question: How did the “PBM 8-mer E-score” value turn out when AACCGTGC was run?
Answer: -0.0303 ± 0.0035

Question: ACTTTGCG was tested. Which “PBM 8-mer E-score” value did it give?
Answer: 0.0825 ± 0.063

Question: CTTTATCC was tested. Which “PBM 8-mer E-score” value did it give?
Answer: 0.0138 ± 0.00086

Question: Which “PBM 8-mer E-score” value does the source give for ATATCCAT here?
Answer: 0.137 ± 0.14

Question: Which “PBM 8-mer E-score” value does the source give for ACAATACT here?
Answer: 0.098 ± 0.011

Question: For CTACTAAG, which “PBM 8-mer E-score” value is on record?
Answer: -0.0175 ± 0.014

Question: ACCCGTAA was tested. Which “PBM 8-mer E-score” value did it give?
Answer: -0.0543 ± 0.035

Question: AAAACCCA was tested. Which “PBM 8-mer E-score” value did it give?
Answer: 0.145 ± 0.034

Question: For ATATAATA, which “PBM 8-mer E-score” value is on record?
Answer: 0.274 ± 0.044

Question: With CTCTACTA as the sequence, how does the “PBM 8-mer E-score” value read?
Answer: 0.168 ± 0.024

Question: How did the “PBM 8-mer E-score” value turn out when ACCACGTG was run?
Answer: 0.432 ± 0.025

Question: For GCGCGCGA, which “PBM 8-mer E-score” value is on record?
Answer: 0.0594 ± 0.082

Question: For CGCTCGAG, which “PBM 8-mer E-score” value is on record?
Answer: 0.136 ± 0.036

Question: GGCCCCAA was tested. Which “PBM 8-mer E-score” value did it give?
Answer: 0.134 ± 0.045

Question: ATACAAAA was tested. Which “PBM 8-mer E-score” value did it give?
Answer: 0.296 ± 0.014

Question: How did the “PBM 8-mer E-score” value turn out when ATATCATG was run?
Answer: 0.178 ± 0.016

Question: Which “PBM 8-mer E-score” value does the source give for AATATGTG here?
Answer: 0.139 ± 0.033

Question: Which “PBM 8-mer E-score” value does the source give for AGACTGCC here?
Answer: -0.138 ± 0.008

Question: AATAGCAT was tested. Which “PBM 8-mer E-score” value did it give?
Answer: 0.262 ± 0.023

Question: With ATAATGGA as the sequence, how does the “PBM 8-mer E-score” value read?
Answer: 0.185 ± 0.0033

Question: AATGGCGA was tested. Which “PBM 8-mer E-score” value did it give?
Answer: 0.135 ± 0.067

Question: With CAATACAC as the sequence, how does the “PBM 8-mer E-score” value read?
Answer: 0.0179 ± 0.049

Question: Which “PBM 8-mer E-score” value does the source give for CCTCCCCA here?
Answer: 0.346 ± 0.046

Question: AACCCGCC was tested. Which “PBM 8-mer E-score” value did it give?
Answer: 0.123 ± 0.0032

Question: Which “PBM 8-mer E-score” value does the source give for CTGTTAAC here?
Answer: 0.105 ± 0.041

Question: Which “PBM 8-mer E-score” value does the source give for AGGGGCCA here?
Answer: 0.0356 ± 0.053

Question: CTTCTCGC was tested. Which “PBM 8-mer E-score” value did it give?
Answer: 0.0717 ± 0.022

Question: Which “PBM 8-mer E-score” value does the source give for CAAGGGGG here?
Answer: -0.105 ± 0.048

Question: How did the “PBM 8-mer E-score” value turn out when GGGGATAC was run?
Answer: 0.0267 ± 0.0099

Question: Which “PBM 8-mer E-score” value does the source give for CGAATGTC here?
Answer: -0.0317 ± 0.0078

Question: Which “PBM 8-mer E-score” value does the source give for ATATTAGA here?
Answer: 0.245 ± 0.0043

Question: For AACATGTA, which “PBM 8-mer E-score” value is on record?
Answer: 0.258 ± 0.027

Question: How did the “PBM 8-mer E-score” value turn out when AACATGCA was run?
Answer: 0.203 ± 0.011

Question: How did the “PBM 8-mer E-score” value turn out when CATGATTC was run?
Answer: 0.0849 ± 0.046

Question: Which “PBM 8-mer E-score” value does the source give for CTCCCCAA here?
Answer: 0.309 ± 0.072

Question: For GTATTATA, which “PBM 8-mer E-score” value is on record?
Answer: 0.238 ± 0.024

Question: How did the “PBM 8-mer E-score” value turn out when ATTGATGC was run?
Answer: 0.125 ± 0.018

Question: For TAATATAA, which “PBM 8-mer E-score” value is on record?
Answer: 0.152 ± 0.00074

Question: For GACGGAAC, which “PBM 8-mer E-score” value is on record?
Answer: -0.127 ± 0.049

Question: With ACATCATC as the sequence, how does the “PBM 8-mer E-score” value read?
Answer: 0.0415 ± 0.031

Question: With CACATAAA as the sequence, how does the “PBM 8-mer E-score” value read?
Answer: 0.0814 ± 0.0052

Question: For AACATGGA, which “PBM 8-mer E-score” value is on record?
Answer: -0.00271 ± 0.005

Question: Which “PBM 8-mer E-score” value does the source give for ACCCACGT here?
Answer: 0.35 ± 0.025

Question: With CTGCATAC as the sequence, how does the “PBM 8-mer E-score” value read?
Answer: 0.0495 ± 0.019

Question: AATAAATA was tested. Which “PBM 8-mer E-score” value did it give?
Answer: 0.0902 ± 0.023
